CHT inh: inhibitors of human choline transporter CHT; hit rate 0.86% among 310,000; B-score at 10 µM; CHT-expressing cells, membrane potential dye, choline response; active compounds read low; AID 488975, 2010; High affinity choline transporter 1 (Homo sapiens), Q9GZV3;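 active = B-score over 3 SD under the library average, and starting fluorescence ratio not unusually high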;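 note: choline stimulus applied at its EC90 after an EC20 pre-addition; B-score computed on integrated fluorescence ratio after choline addition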
HDAC3 inh: HDAC3 deacetylase inhibitors, primary screen, biochemical, fluorescence, cell-free homogeneous. Histone deacetylase 3 (Homo sapiens), O15379. recombinant HDAC3, fluorogenic peptide/trypsin coupled. inhibition, % at 8.3 µM. hit rate 0.15% among 320,000. AID 2718, 2010; in the data active = inhibition above about 26%, passing the limit was not always enough
ANO1 block: TMEM16A chloride channel inhibitors, primary screen, cell-based, HTS; Anoctamin-1 (Mus musculus), Q8BHY3; HEK293 TMEM16A/YFP iodide influx fluorescence, ionomycin; normalized B-score (activity score, 25-100; higher = stronger inhibition) at 10 µM; hit rate 1.2% among 310,000;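 active = ratio plate-corrected score three or more library SD toward inhibition, starting fluorescence score within five deviations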;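 note: score derived from kinetic fluorescence span divided by baseline fluorescence per well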
PHOSPHO1 inh: PubChem AID 1565 | Phosphoethanolamine/phosphocholine phosphatase (Homo sapiens), Q8TCT1 | recombinant PHOSPHO1, absorbance phosphatase assay | inhibition, % at 13.3 µM | hit rate 1.1% among 290,000; in the data active = inhibition above about 60%
CHT allo act: CHT positive allosteric modulators, primary screen, cell-based, membrane potential dye, choline EC20; High affinity choline transporter 1 (Homo sapiens), Q9GZV3; hit rate 0.49% among 310,000; CHT-expressing cells; active compounds read high; LV-AA mutant CHT in HEK293 cells; B-score at 10 µM;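 active = initial fluorescence not abnormally high and integrated response B-score, plate-corrected, over 3 SD above library mean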
TMEM16A act: TMEM16A chloride channel activators or potentiators, primary screen, cell-based, HTS; Anoctamin-1 (Mus musculus), Q8BHY3; AID 623877, 2012; B-score at 10 µM; HEK293 TMEM16A/YFP-H148Q/I152L, iodide quench fluorescence; active compounds read low; hit rate 0.3% among 340,000;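 active = fluorescence-ratio B-score plate-corrected deviation score at least 3 library SD below zero, with starting fluorescence score within 5 deviations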;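 note: channel opened by trigger with iodide after compound preincubation; score built on the fluorescence ratio of max minus min over baseline; more negative score means more quench and so TMEM16A activation or potentiation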
TMEM16A reconf: TMEM16A chloride channel inhibitors, confirmation, cell-based, re-confirmation | shares compounds with ANO1 block | HEK293 TMEM16A/YFP-H148Q, iodide quench fluorescence; ionomycin added to raise cell calcium | inhibition, % at 10 µM | hit rate 39% among 2,300 | AID 652189, 2013;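 active = mean duplicate percent inhibition, scaled so buffer wells are 0 and the reference blocker 100, over three buffer SD above buffer mean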
HEK293 Ca mobil: calcium mobilization in TMEM16A/YFP HEK293 cells, confirmation, counter-screen for TMEM16A inhibitor project. calcium response (% of ionomycin), % at 10 µM. hit rate 2% among 2,300. Fluo4 calcium mobilization. AID 652231, 2013. shares compounds with ANO1 block;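 active = duplicate-averaged calcium signal over 20% of the ionomycin maximum, relative to buffer baseline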;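 note: each well's signal is peak minus trough fluorescence divided by its pre-addition baseline; 0% = buffer wells and 100% = ionomycin wells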
Parental YFP cnt: iodide YFP quench changes in parental YFP-HEK293, counter-screen for TMEM16A inhibitor project, cell-based; shares compounds with ANO1 block; ionomycin; YFP ratio F(max-min)/F0 at 10 µM; 2,300 tested, under 10 active; AID 652233, 2013;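 active = yellow fluorescent protein signal ratio exceeding the buffer control mean by over 5 SD of those controls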;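 note: ratio is mean of duplicate wells from kinetic YFP trace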
ClC-1 rat inh: ClC-1 chloride channel inhibition, selectivity assay for TMEM16A inhibitor project, cell-based, voltage-dependent ClC-1 | CHO ClC-1-YFP, iodide influx fluorescence quench; iodide control reads 0, buffer control 100 | shares compounds with ANO1 block | AID 652236, 2013 | ratio percent, % at 10 µM | 2,300 tested, under 10 active;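 active = duplicate-mean ratio percent above the mean of iodide-only control wells, which defines zero, plus 5 of their SD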;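 note: higher percent means stronger block of ClC-1 iodide influx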
Target sequence (P35524 whole entry, looked up): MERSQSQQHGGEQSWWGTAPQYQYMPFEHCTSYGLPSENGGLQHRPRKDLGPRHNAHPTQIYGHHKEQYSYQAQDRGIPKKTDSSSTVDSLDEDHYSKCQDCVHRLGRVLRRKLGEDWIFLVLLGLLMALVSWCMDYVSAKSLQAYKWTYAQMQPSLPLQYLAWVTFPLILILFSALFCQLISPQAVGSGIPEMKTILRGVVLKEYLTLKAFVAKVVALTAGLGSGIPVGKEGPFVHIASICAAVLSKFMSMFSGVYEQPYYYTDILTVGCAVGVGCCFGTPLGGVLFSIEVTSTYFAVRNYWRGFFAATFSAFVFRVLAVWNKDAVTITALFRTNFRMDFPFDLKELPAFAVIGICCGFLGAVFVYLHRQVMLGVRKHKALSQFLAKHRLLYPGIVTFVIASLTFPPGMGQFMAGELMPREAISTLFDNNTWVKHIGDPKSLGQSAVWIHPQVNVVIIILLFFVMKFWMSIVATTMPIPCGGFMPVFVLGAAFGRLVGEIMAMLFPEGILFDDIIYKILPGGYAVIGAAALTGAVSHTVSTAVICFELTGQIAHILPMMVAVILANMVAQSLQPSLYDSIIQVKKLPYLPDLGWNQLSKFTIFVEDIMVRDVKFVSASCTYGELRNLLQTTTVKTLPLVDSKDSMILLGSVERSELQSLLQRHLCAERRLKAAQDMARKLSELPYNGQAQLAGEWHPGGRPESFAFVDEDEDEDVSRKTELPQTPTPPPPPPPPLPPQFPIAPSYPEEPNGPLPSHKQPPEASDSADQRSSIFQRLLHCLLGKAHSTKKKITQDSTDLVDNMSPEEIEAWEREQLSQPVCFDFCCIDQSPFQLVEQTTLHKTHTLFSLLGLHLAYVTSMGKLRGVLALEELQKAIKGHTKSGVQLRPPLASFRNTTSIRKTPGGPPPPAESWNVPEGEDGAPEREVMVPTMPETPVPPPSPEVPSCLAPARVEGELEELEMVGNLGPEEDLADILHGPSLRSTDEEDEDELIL
Starred values were filed as active, the others as inactive; i = inactive; nt = not tested or not shown. Most compounds without a hit are left out; they make up all but 3.2% or so of the library.

SMILES	CHT inh	HDAC3 inh	ANO1 block	PHOSPHO1 inh	CHT allo act	TMEM16A act	TMEM16A reconf	HEK293 Ca mobil	Parental YFP cnt	ClC-1 rat inh
O=C(NCc1ccc(N2CCCC2=O)cc1)Nc1cccc(Cl)c1	i	2	25*	-14	i	i	i	i	-1.1	-6
Cc1ccc2oc(=O)c3cc(C(=O)NCCCN4CCCC(C)C4)sc3c2c1 (centres undefined)	i	4	i	12	i	i	nt	nt	nt	nt
CN(CC(=O)Nc1cccc(F)c1)C(=O)c1ccc(OCc2ccccc2)cc1	nt	1	nt	nt	nt	i	nt	nt	nt	nt
CCS(=O)(=O)c1ccc2oc(Nc3ccc(OC)c(OC)c3)nc2c1	i	-2	i	19	i	i	nt	nt	nt	nt
CC1N(C(=O)N(C)C)CCN1S(=O)(=O)c1ccccc1 (centres undefined)	i	-11	i	-1	i	i	nt	nt	nt	nt
CCCCc1c(O)c2ccccc2[nH]c1=O	i	-6	i	-5	i	i	nt	nt	nt	nt
CC(C)C(=O)Nc1ncc(Cc2ccc(Cl)cc2)s1	i	7	i	-3	i	i	nt	nt	nt	nt
Cc1cccc(C)c1NC(=O)C1=C(O)c2sccc2N(C)S1(=O)=O	i	-1	i	36	i	i	nt	nt	nt	nt
c1nc(NCC2CCCO2)c2[nH]cnc2n1 (centres undefined)	i	3	25*	nt	i	i	i	i	-1	-14
COC(=O)c1cn(CCOc2ccccc2OC)c2ccccc12	i	-1	25*	-1	i	i	i	i	-0.92	-18
COc1ccc(S(=O)(=O)N2CCCOC2CNC(=O)C(=O)NCCCN2CCOCC2)cc1C (centres undefined)	i	6	i	51	i	i	nt	nt	nt	nt
N#C/C(=C\c1ccc(Sc2nc3ccccc3[nH]2)o1)c1ccccc1	i	11	100*	36	i	i	22%*	i	-0.93	-20
COc1c(/C=C2\SC(=Nc3ccccc3Cl)NC2=O)cccc1[N+](=O)[O-]	i	0	i	29	i	i	nt	nt	nt	nt
O=C(CCc1ccc(S(=O)(=O)NCCc2ccccc2)cc1)N1CCN(Cc2ccc3c(c2)OCO3)CC1	i	3	25*	9	i	i	i	i	-0.82	-3
COc1ccc(S(=O)(=O)N2CCN(c3ccc(C)cc3C)CC2)cc1OC	i	5	25*	-6	i	i	26%*	i	-0.95	-18
CCOc1ccc(Br)cc1S(=O)(=O)N1CC(C)OC(C)C1 (centres undefined)	i	-4	100*	-9	i	i	i	i	-1.1	-10
CN1CCN(C(=O)c2ccc(COc3ccc(C(C)(C)C)cc3)o2)CC1	i	4	i	23	i	i	nt	nt	nt	nt
O=S(=O)(Nc1cccnc1)c1cc(Cl)ccc1Cl	i	-1	i	16	i	i	nt	nt	nt	nt
COc1cc(OC)cc(-c2nnc(SCC(=O)N3c4ccccc4Sc4ccccc43)o2)c1	i	1	i	nt	i	i	nt	nt	nt	nt
C[C@@H]1CC[C@]2(C(=O)O[C@@H]3O[C@H](CO)[C@@H](O)[C@H](O)[C@H]3O)CC[C@]3(C)C(=CCC4[C@@]5(C)CC[C@H](O[C@@H]6OC[C@H](O)[C@H](O[C@@H]7O[C@H](CO)[C@@H](O)[C@H](O)[C@H]7O)[C@H]6O)C(C)(C)C5CC[C@]43C)C2[C@]1(C)O (some centres undefined)	nt	2	nt	nt	nt	i	nt	nt	nt	nt
CCCCn1c(SCC(=O)c2ccc(O)c(O)c2)nc2ccsc2c1=O	i	6	100*	2	i	i	49%*	i	-1	-18
C=C1CCN(C(Cc2ccccc2)C(=O)OC)S(=O)(=O)c2ccc(F)cc21 (centres undefined)	i	0	i	22	i	i	nt	nt	nt	nt
Cc1cnc(C(=O)NC(Cc2ccccc2)c2ccccc2)cn1 (centres undefined)	i	-1	i	-6	i	i	nt	nt	nt	nt
COc1ccc(/C(O)=C/C(=O)C(=O)NNC(=O)C(O)(c2ccccc2)c2ccccc2)cc1	i	-3	100*	18	i	-10*	20%*	i	-1.4	0
O=C(Nc1cccnc1)c1ccccc1-c1nc(-c2ccccc2F)no1	i	0	25*	13	i	i	i	i	-0.86	-12
SMILES	CHT inh	HDAC3 inh	ANO1 block	PHOSPHO1 inh	CHT allo act	TMEM16A act	TMEM16A reconf	HEK293 Ca mobil	Parental YFP cnt	ClC-1 rat inh
COc1ccc(NC(=O)c2cccc(-c3ccc(O)cc3)c2)cn1	i	0	i	31	i	i	nt	nt	nt	nt
COc1ccc(C2C=C(c3ccc(C)cc3)Nc3ncnn32)cc1 (centres undefined)	nt	nt	nt	24	nt	i	nt	nt	nt	nt
CCOC(=O)c1ccccc1NC(=O)c1nc2nccc(C)n2n1	i	7	25*	5	i	i	i	i	-0.9	2
Cc1cc2c(ccc3c2no[n+]3[O-])nn1	i	4	i	10	i	i	nt	nt	nt	nt
Cc1cc(C)nc(SCC(=O)NNC(=O)c2cccs2)n1	i	-1	i	52	i	i	nt	nt	nt	nt
O=C(OCC(=O)N1CCc2ccccc21)c1c2c(nc3ccccc13)CCCCC2	i	-2	100*	5	i	i	i	i	-1.2	-13
CC1CCN(C(=O)c2cc(-c3ccc4c(c3)OCO4)on2)CC1	i	3	i	16	i	i	i	i	-0.94	2
COc1ccc(NC(=S)NC(NC(=O)c2cccc(Cl)c2)C(Cl)(Cl)Cl)c([N+](=O)[O-])c1 (centres undefined)	i	nt	25*	6	i	i	i	i	-1.2	-12
CC1(C(=O)NC2CCCCCCC2)CCC(=O)N1Cc1cccnc1 (centres undefined)	i	3	i	18	i	i	nt	nt	nt	nt
COc1ccccc1N1CCN(C(=O)c2sc3nc(-c4ccc(F)cc4)cn3c2C)CC1	i	-2	25*	18	i	i	i	i	-0.92	-7

Assay outcomes: PubChem, several laboratories
